Assay outcomes deposited in PubChem BioAssay by National Center for Advancing Translational Sciences (NCATS).
This excerpt belongs to a sample that is enriched for hits.
IMPase Li cell: qHTS Assay for Identifying the Cell-Membrane Permeable IMPase Inhibitors: Potentiation with Lithium; Potency, µM (series often up to 59.4 µM), without a hit: at the top dose activity, negative = IMPase inhibition, most hits filed as inhibitors; CHO-M1 cells, IP1 TR-FRET (IP-One), carbachol + lithium; AID 1457, 2008; actives 0.35% (n = 210,000);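 note: IP1 builds up when IMPase is blocked and the TR-FRET signal falls; potency is the fitted concentration of half-maximal effect; plate controls were basal vehicle for no effect and high inhibitor control for full effect; nearly all actives have a fitted effect of over 50% in size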
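Steps: plate 2000 CHO-M1 cells per well and culture 16–30 h; add compound and lithium; incubate 30 min, 37C; add d2-IP1 tracer and Eu cryptate anti-IP1 antibody in lysis buffer; read after 10 min at room temperature.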
NPSR antag: qHTS Assay for Antagonists of the Neuropeptide S Receptor: cAMP Signal Transduction. AID 1461, 2008. CHO-NPSR cells, cAMP TR-FRET, antagonist mode. actives 1% (n = 220,000). Q6W5P4. Potency, µM (top dose mostly 38.3 µM), for the others: at the top dose activity change, negative = inhibition, usual class: inhibitors; note: potency is the fitted concentration of half-maximal effect; nearly all actives have a fitted effect of over 50% in size
Target sequence (Q6W5P4 whole entry, looked up): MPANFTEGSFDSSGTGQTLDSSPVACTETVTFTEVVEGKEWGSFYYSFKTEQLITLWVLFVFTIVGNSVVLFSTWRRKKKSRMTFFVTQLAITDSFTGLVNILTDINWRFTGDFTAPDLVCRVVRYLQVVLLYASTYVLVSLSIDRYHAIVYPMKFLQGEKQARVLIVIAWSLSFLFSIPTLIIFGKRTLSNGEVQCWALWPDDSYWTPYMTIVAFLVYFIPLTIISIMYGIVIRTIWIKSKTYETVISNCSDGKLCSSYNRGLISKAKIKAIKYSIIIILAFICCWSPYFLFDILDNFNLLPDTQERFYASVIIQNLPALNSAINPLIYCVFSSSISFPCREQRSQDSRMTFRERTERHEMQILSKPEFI
IMPase cell inh: qHTS Assay for Identifying the Cell-Membrane Permeable IMPase Inhibitors. Inositol monophosphatase 1 (Rattus norvegicus), P97697. CHO-M1 cells, IP1 accumulation, HTRF TR-FRET ratio. inhibition (IP1 accumulation), % at 46.1 µM. 120,000 tested, under 10 active. AID 901, 2007; active = well fitted curve in the direction sought with a large enough effect in the signal ratio, not every such curve was filed as active; inconclusive = small, poorly fitted or top-dose-only effect, or a change in a side signal; inactive = no such curve, though single readings can be large or run the other way; the % refers to the signal ratio;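 note: cells stimulated with carbachol in lithium chloride buffer; plate controls were DMSO basal wells for no effect and reference inhibitor wells for full effect; higher means more IMPase inhibition seen as more IP1 and lower FRET ratio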
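In this qHTS, compounds (final up to 46 uM) act on CHO-M1 cells that are then activated through the M1 receptor with carbachol, in pH 7.4 buffer containing 50 mM LiCl, for 30 min. IP1 accumulation is quantified by the IP-One immunoassay.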
* marks the source's active call; other numbers are inactive results; ? = inconclusive; / = not tested or not shown; [ ] = remark or other dose. Unless noted, calls come from the whole dose curve; as a rule, active = well fitted curve in the direction sought with a large enough effect; inconclusive = small, poorly fitted or top-dose-only effect, or another doubt; inactive = no such curve, though single readings can be large; an effect the other way counts as inactive or inconclusive. Unless noted, % is set by controls: 0 for no effect and ±100 for the full control effect.

SMILES	IMPase Li cell	NPSR antag	IMPase cell inh
Cn1c(NC(=O)c2ccccc2)c(-c2cccs2)c(=O)c2ccccc21	3.7%[38.3 µM]	-8.7%[46.1 µM]	-3.0
COC(=O)c1ccccc1NC(=O)Cn1nc(C(F)(F)F)c2c1CCCC2	/	/	11.6
Clc1ccc(Sc2cnc3ccccc3n2)cc1	?	-18.5%[46.1 µM]	-25.5
C=C(C)OC(C)=O	7.2%	/	/
CC1Cc2ccccc2N1S(=O)(=O)c1cccc(C(=O)N2CC(=O)Nc3ccccc32)c1 (centres undefined)	/	-23.9%	/
C=C[C@@H](C)[C@](C)(O)c1ccccc1	6.4%	/	/
CCCCC1=CC2=C(OC(C)=O)C(=O)C(C)(OC(=O)C3CCCC3)C(=O)C2=CO1 (centres undefined)	-7.7%	/	/
CC(C)(C)NC(=O)C(c1ccc(O)cc1)N(C(=O)Cn1nnc(-c2ccc(F)cc2)n1)c1ccccc1F (centres undefined)	6.0%	12.6µM*	/
c1ccc2oc(-c3ccc(Nc4nc(N5CCCC5)nc(N5CCOCC5)n4)cc3)nc2c1	-0.9%	28.0%	/
CC1C(=O)Nc2ccccc2N1C(=O)C1CC1 (centres undefined)	-15.3%[38.3 µM]	-3.9%[46.1 µM]	-0.4
Cc1noc(C)c1-c1nccc(N(C)C)n1	-0.5%	/	/
COC(=O)c1cc(Br)c(=O)n(-c2nccs2)c1	10µM*	?	?
NNC(=O)c1sc2cc(C(F)(F)F)cnc2c1-c1cccs1	3.8%	-7.7%	/
COC(=O)Cn1c(=NC(=O)C(C)(C)C)sc2c(C)cc(C)cc21	38.0%[38.3 µM]	-20.8%[46.1 µM]	10.4
Cc1cc(-c2nnc3sc(-c4ccc(Cl)cc4Cl)nn23)n[nH]1	10µM*	?	7.2
O=C(Nc1ccc(OCC(F)(F)C(F)F)c(C(F)(F)F)c1)c1ccccc1O	21.6%	7.94µM*	-0.7
O=C(CNC(=S)NC(=O)c1ccc(Br)o1)c1ccccc1	3.8%	-30.0%	/
O=C(Nc1nc2ccccc2n1CCN1CCOCC1)c1ccc(COc2ccccc2Br)o1	30.1%	-27.5%	/
CC(C)(C)NC(=O)C(c1ccncc1)N(C(=O)Cn1nnc(-c2ccc(F)cc2)n1)c1ccccc1F (centres undefined)	11.3%	22.0%	/
N#C/C(=C/c1ccc(N2CCCCC2)o1)c1cccc(F)c1	30.5%[38.3 µM]	10µM*	-0.2
COc1cc2c(cc1NC(=O)Cc1ccc(C)cc1)oc1ccccc12	-13.9%	-35.4%	/
C=C(C)CN(CC)c1nc(N)c2c(N)nc3c(c2c1C#N)CC(=O)N3C12CC3CC(CC(C3)C1)C2	12.6%[38.3 µM]	5.01µM*	-4.4
O=C(COc1ncnc2c(Cl)cc(Cl)cc12)NC1CCCCCC1	22.4µM*	4.3%[46.1 µM]	8.7
COC(=O)c1cc2c(-c3ccccc3)c(C)c3ccccn3c-2c1C(=O)OC	-18.8%[38.3 µM]	?	?
CC1CN(Cc2nnc(-c3ccccc3)o2)CC(C)O1 (centres undefined)	20.7%	14.3%	/
SMILES	IMPase Li cell	NPSR antag	IMPase cell inh
O=C(O)c1cc(Cl)cc(Cl)c1	11.1%	/	/
O=C(COc1ccc2ccccc2c1)NCCNC(=O)COc1ccc2ccccc2c1	12.6µM*	?	?
O=C(O)c1ccc(Cc2ccccc2C(=O)O)cc1	2.6%	/	/
COc1ccc2[nH]c(=O)c(C(c3nnnn3C(C)(C)C)N(Cc3ccco3)CC3CCCO3)cc2c1 (centres undefined)	15.8µM*	?	2.0
COc1c(C)c2c(c(O)c1CC=C(C)CCC(=O)OCCN1CCOCC1)C(=O)OC2	3.8%	/	/
O=C(Nc1nnc(CCS(=O)(=O)c2ccc3ccccc3c2)s1)c1cccs1	11.2µM*	?	/
CCOC(=O)C1CCN(Cc2ccccc2C(F)(F)F)CC1	-8.0%[38.3 µM]	-21.4%[46.1 µM]	6.1
O=C(COc1ccc(/C=N/NC(=O)c2cc3ccccc3o2)cc1Br)Nc1ccccc1	-27.8%[38.3 µM]	10µM*	-1.4
CCC(=O)N1CCN(c2ccc(NC(=O)c3ccc([N+](=O)[O-])o3)cc2Cl)CC1	29.3%	5.01µM*	/
CC1(C)O[C@H]2[C@@H](O1)[C@@H](On1nnc3ccc(Cl)cc31)O[C@@H]2[C@@H]1COC(C)(C)O1	7.9%	/	/
Brc1ccc(-c2nc3ccccc3s2)s1	11.2µM*	12.6µM*	?
CCOC(=O)c1c(-c2ccccc2)oc2ccc(OCc3ccccc3Br)cc12	/	/	-4.6
CCN(CC)S(=O)(=O)c1cc([N+](=O)[O-])ccc1NNC(=O)Nc1ccc(Cl)c(Cl)c1	1.6%[38.3 µM]	10µM*	10.3
S=C(Nc1ccc(Nc2ccccc2)cc1)NN1CCOCC1	/	50.0%	/
CCOC(=O)c1sc(=NC(=O)c2ccc(S(=O)(=O)N3CC(C)OC(C)C3)cc2)n(C)c1C (centres undefined)	/	10µM*	?
